Values joined by “and” are separate entries in the source; they are usually repeats but may differ in a detail not shown here. Equal entries are not always repeated. Where a structure was tested more than once in an assay, its records may differ in their call. Active and inactive are the calls of the source. Unless noted, how the calls were made is not given here.
What was measured:
[1] = liver-stage malaria parasite growth inhibition, primary screen, cell-based, HepG2, luciferase luminescence, HepG2 viability (AID 624349; in the data active means parasite load remaining mostly below about 12%, no sharp cut-off; inactive means mostly above about 10%;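 further: 100% = mean of DMSO negative control wells on the same plate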); conditions: P. berghei liver stage in HepG2, luciferase luminescence, concentration not given here; parasite load remaining: stronger effect = lower value; viability: measured here: HepG2 viability without parasites
[2] = Cy5 fluorescence interference with SSB-bound oligo, artefact control for HCV NS3 helicase inhibitor project, biochemical, NIH Clinical Collection, E. coli SSB (AID 743268)
[3] = test system: Hepatitis C virus NS3 helicase; experiment: HCV NS3 helicase inhibitors, primary screen, biochemical, fluorescence polarization, NIH Clinical Collection (AID 743270); conditions: NS3 helicase binding to Cy5-dT15 DNA, stronger effect = higher value, concentration not given here
[4] = molecular target: Single-stranded DNA-binding protein (Escherichia coli (strain K12)) (UniProt P0AGE0); experiment: E. coli SSB displacement from DNA, counter-screen for HCV NS3 helicase inhibitor project, biochemical, fluorescence polarization, NIH Clinical Collection (AID 743271; in the data active means inhibition above about 28%); conditions: stronger effect = higher value, concentration not given here
[5] = fluorescence interference in NS3h assay format, artefact control for HCV NS3 helicase inhibitor project, biochemical, NIH Clinical Collection (AID 743272); conditions: fluorescence interference counterscreen, stronger effect = lower value;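 further: HCV NS3 helicase with a Cy5 labelled single stranded DNA probe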
[6] = test system: Neuropilin-2 / VEGF-C interaction (human); experiment: inhibitors of NRP2–VEGF-C binding, biochemical, microplate binding format, z-score (AID 743281); conditions: microplate NRP2/VEGF-C binding assay; stronger effect = lower value
[7] = stimulators of nuclear beta-catenin in C2C12, primary screen, imaging, WNT3A-conditioned medium, mouse C2C12, NPC library (AID 1117326; in the data active means nuclear beta-catenin stimulation mostly above about 4.2%, no sharp cut-off; inactive means mostly below about 10%); conditions: stronger effect = higher value
[8] = stimulators of insulin release from INS-1E, primary screen, cell-based, 5 mM glucose, NPC library (AID 1117329;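 active means compound raises insulin release from rat beta cells at 5 mM glucose, no numeric limit stated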); conditions: rat INS-1E insulin secretion, at 10 µM, stronger effect = higher value
[9] = growth inhibition of GSK3B-pretreated HCT116 cells – cell-based, CellTiter-Glo, 0.2 to 20 µM (AID 1117336;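 active means compounds lowering colon cancer cell viability after pretreatment blocking the GSK3B kinase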); conditions: HCT116 viability after GSK3B inhibitor, at 20 µM, stronger effect = higher value
[10] = inhibition of endothelial tube formation, primary screen, imaging, VEGF stimulated, CD31 staining, tube area, NPC library (AID 1117340;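 active means compound that reduces growth-factor-driven endothelial tube area in a mixed cell culture, no cutoff stated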); conditions: VEGF-stimulated ADSC/ECFC co-culture, at 10 µM, stronger effect = higher value
[11] = glucagon-like peptide 1 release enhancers, primary assay, NCI-H716 cell line, NPC library (AID 1117341;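 active means compound raises GLP1 secretion from the human gut endocrine cells, with no numeric limit stated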); conditions: NCI-H716 cells, at 10 µM, stronger effect = higher value
[12] = HCT116 colon cancer cell growth inhibition, primary screen, CellTiter-Glo luminescence, NPC library (AID 1117342;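 active means compounds that lower survival of HCT116 colon cancer cells in the luminescence readout, no numeric limit stated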); conditions: at 20 µM (top of the series)
[13] = CellTiter-Glo luminescent readout of SW480 viability loss, NPC library primary (AID 1117343;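 active means compounds that lower viability of the colon cancer cells in the luminescence readout, with no numeric limit stated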); conditions: CellTiter-Glo luminescence; at 20 µM (top of the series)
[14] = decreased DLD-1 cellular survival, CellTiter-Glo luminescent readout, NPC compound collection, primary HTS (AID 1117346;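 active means compounds that lower survival of DLD-1 colon cancer cells in the luminescence readout, no cutoff given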); conditions: DLD-1 viability, CellTiter-Glo luminescence; at 20 µM (top of the series)

SMILES	parasite load remaining [1]	viability [1]	fluorescence ratio [2]	inhibition [3]	inhibition [4]	fluorescence ratio [5]	z-score [6]	nuclear beta-catenin stimulation ([7]; at 10 µM)	nuclear beta-catenin stimulation ([7]; stimulation, at 2 µM) [%]	insulin secretion stimulation [8]	viability decrease [9]	tube area decrease [10]	GLP1 secretion stimulation [11]	inhibition of viability [12]	viability decrease (inhibition) [13]	viability decrease (inhibition) [14]	outcome [6]
COc1cc(OC)c(C(=O)CCCN2CCCC2)c(OC)c1	144% (inactive) and 82.2% (inactive) and 102% (inactive)	95.2% and 73.3% and 68.5%	1.02 (inactive)	-3.56% (inactive)	-3.95% (inactive)	0.97 (inactive)	-0.505 (inactive)	1.1% (inactive)	0.3	-1% (inactive)	-39.3% (inactive)	17.2% (inactive)	0.3% (inactive)	-8% (inactive)	0.7% (inactive)	-31.7% (inactive)	–
CCCN[C@H]1CCc2nc(N)sc2C1	115% (inactive) and 91.5% (inactive) and 28.8% (inactive)	75% and 71% and 70.5%	1.02 (inactive)	-0.4% (inactive)	-1.64% (inactive) and 0.67% (inactive)	0.97 (inactive) and 1 (inactive)	-0.903 (inactive) and 0.751 (inactive)	0.9% (inactive)	0.5	-3.1% (inactive)	7.2% (inactive)	-9.5% (inactive)	2.6% (inactive)	5.4% (inactive)	51.7% (active)	38.1% (inactive)	–
CCOC(=O)C1=C(C)NC(C)=C(C(=O)OCC)C1c1ccccc1/C=C/C(=O)OC(C)(C)C	-0.13% (active) and 24.4% (inactive)	74.1% and 104%	0.9 (inactive)	3.28% (inactive)	3.54% (inactive)	0.9 (inactive)	-0.248 (inactive)	3% (inactive)	1.2	0.3% (inactive)	117% (active)	101% (active)	-0.4% (inactive)	124% (active)	158% (active)	101% (active)	–
CN(C)CC/C=C1/c2ccccc2COc2ccc(CC(=O)O)cc21	66.3% (inactive) and 36.6% (inactive)	81.2% and 101%	0.96 (inactive)	-6.33% (inactive)	-3.54% (inactive)	0.94 (inactive)	-0.65 (inactive)	-0.9% (inactive)	0.1	1.85% (inactive)	-0.6% (inactive)	5.6% (inactive)	-0.7% (inactive)	3.7% (inactive)	-7.7% (inactive)	7.1% (inactive)	–
NC1CCN(c2nc3c(cc2F)c(=O)c(C(=O)O)cn3-c2ccc(F)cc2F)C1 (centres undefined)	96.2% (inactive) and 26.3% (inactive)	82.6% and 76%	0.97 (inactive)	-5.15% (inactive)	9.91% (inactive)	0.98 (inactive)	-1.29 (inactive)	1% (inactive)	0.1	3.3% (inactive)	24.4% (inactive)	3.6% (inactive)	2.2% (inactive)	-9.3% (inactive)	-19.3% (inactive)	-39.1% (inactive)	–
CNCCCCOc1ccccc1Cc1ccccc1	22.1% (inactive)	54.6%	1 (inactive)	-4.36% (inactive)	-0.87% (inactive)	0.96 (inactive)	-0.524 (inactive)	1.7% (inactive)	1.6	19.5% (inactive)	82.8% (active)	41% (active)	7.5% (inactive)	95.4% (active)	85.7% (active)	50.3% (active)	–
Cn1c(NCCN(CCO)CCCc2ccc([N+](=O)[O-])cc2)cc(=O)n(C)c1=O	109% (inactive) and 18.9% (inactive)	77.5% and 73.5%	0.99 (inactive)	0.4% (inactive)	1.44% (inactive)	0.97 (inactive)	0.0586 (inactive)	0.1% (inactive)	0.3	-5.7% (inactive)	38.3% (inactive)	1.8% (inactive)	2.9% (inactive)	26.6% (inactive)	44.3% (inactive)	14.1% (inactive)	–
CN(C)CCCSc1ccccc1NC(=O)/C=C/c1ccccc1	53.7% (inactive) and 10.2% (inactive)	56.6% and 65.5%	0.99 (inactive)	0.4% (inactive)	-2.41% (inactive)	0.97 (inactive)	-0.209 (inactive)	1.7% (inactive)	1.1	9.9% (inactive)	-78.5% (inactive)	23.1% (inactive)	3.9% (inactive)	25.5% (inactive)	5.3% (inactive)	-18% (inactive)	–
CNS(=O)(=O)Cc1ccc2[nH]cc(CCN(C)C)c2c1	108% (inactive) and 29.1% (inactive)	93.1% and 65.5%	1.05 (inactive)	5.94% (inactive)	6.06% (inactive)	1.03 (inactive)	0.0332 (inactive)	0.9% (inactive)	0.4	0.3% (inactive)	-2.3% (inactive)	15.1% (inactive)	1.4% (inactive)	-2.93% (inactive)	66.2% (active)	-3.8% (inactive)	–
COC1=C(OC)C(=O)C(CCCCCCCCCCO)=C(C)C1=O	97.9% (inactive) and 55.5% (inactive)	71.1% and 140%	0.94 (inactive)	-2.77% (inactive)	2.98% (inactive)	0.94 (inactive)	-0.18 (inactive)	-0.4% (inactive)	-1.8	2.2% (inactive)	118% (active)	66.9% (active)	2.2% (inactive)	94.2% (active)	120% (active)	82.7% (active)	–
O=C1c2cccc3c2[C@H](CCC3)CN1[C@@H]1CN2CCC1CC2	80.1% (inactive)	69.6%	0.94 (inactive)	-1.09% (inactive)	9.84% (inactive)	0.96 (inactive)	-0.136 (inactive)	0.4% (inactive)	1.5	2.7% (inactive)	19.7% (inactive)	-6.9% (inactive)	-4.5% (inactive)	42% (inactive)	31% (inactive)	29.6% (inactive)	–
CC(C)[C@H](N)C(=O)OCCOCn1cnc2c(=O)[nH]c(N)nc21	172% (inactive) and 103% (inactive) and 32.5% (inactive)	88% and 76.1% and 74%	1.06 (inactive)	-4.36% (inactive)	-4.72% (inactive)	1.03 (inactive)	–	0.1% (inactive)	2.1	4.1% (inactive)	4.4% (inactive)	-8.9% (inactive)	2.5% (inactive)	-1% (inactive)	4.3% (inactive)	-6.2% (inactive)	inactive
CC(c1cc2ccccc2s1)N(O)C(N)=O (centres undefined)	58.4% (inactive) and 101% (inactive) and 41.5% (inactive)	101% and 79.1% and 102%	1.02 (inactive)	2.77% (inactive)	-0.87% (inactive)	1.01 (inactive)	-0.124 (inactive)	0.1% (inactive)	0.8	-0.1% (inactive)	-6.5% (inactive)	-39.9% (inactive)	-1.4% (inactive)	-15.9% (inactive)	9.4% (inactive)	-3.8% (inactive)	–
CC(=O)Oc1ccccc1C(=O)Nc1ncc([N+](=O)[O-])s1	0.07% (inactive)	55.1%	1 (inactive)	2.77% (inactive)	4.52% (inactive)	1 (inactive)	-0.0903 (inactive)	13.9% (inactive)	2	-1.8% (inactive)	106% (active)	110% (active)	2.9% (inactive)	107% (active)	120% (active)	95.2% (active)	–
C[C@@H]1CN(CCCn2c3ccccc3c3ccccc32)C[C@H](C)N1	35.7% (inactive)	37.6%	0.94 (inactive)	-6.33% (inactive)	1.18% (inactive)	0.94 (inactive)	-0.119 (inactive)	6.5% (inactive)	4.9	16.2% (inactive)	97.5% (active)	48.2% (active)	20% (active)	107% (active)	128% (active)	82.7% (active)	–
CN1[C@@H]2CC[C@H]1CC(OC(=O)c1c[nH]c3ccccc13)C2 (some centres undefined)	118% (inactive) and 21.9% (inactive)	102% and 67.5%	1.02 (inactive)	-3.56% (inactive)	-3.95% (inactive)	0.9 (inactive)	-0.714 (inactive)	1.1% (inactive)	1.6	13.7% (inactive)	24.6% (inactive)	16.9% (inactive)	-0.1% (inactive)	57.8% (active)	51.8% (active)	43.6% (inactive)	–
C[C@H]1COc2c(C3(N)CC3)c(F)cc3c(=O)c(C(=O)O)cn1c23	143% (inactive) and 21.7% (inactive)	89.8% and 67.5%	1.05 (inactive)	5.15% (inactive)	-0.1% (inactive)	1.02 (inactive)	0.653 (inactive)	1.2% (inactive)	0.2	-0.9% (inactive)	-4.4% (inactive)	2.8% (inactive)	4.2% (inactive)	-19.1% (inactive)	43.9% (inactive)	24.9% (inactive)	–
CC(=O)OCC(=O)NCCCOc1cccc(CN2CCCCC2)c1	165% (inactive) and 103% (inactive) and 34.4% (inactive)	104% and 78.4% and 85%	1.04 (inactive)	-0.4% (inactive)	-0.1% (inactive)	1.02 (inactive)	-0.306 (inactive)	1.8% (inactive)	0.4	-0.7% (inactive)	-69.8% (inactive)	10.4% (inactive)	-0.3% (inactive)	-15.6% (inactive)	22.9% (inactive)	-31.7% (inactive)	–
COc1cc(C)nc(-n2nc(C)cc2OC)n1	32% (inactive) and 118% (inactive) and 64.4% (inactive)	46.8% and 89.6% and 75.3%	0.95 (inactive)	-0.22% (inactive)	5.91% (inactive)	0.88 (inactive)	-0.659 (inactive)	-1.3% (inactive)	-0.3	2.5% (inactive)	-5% (inactive)	24.2% (inactive)	-5.7% (inactive)	-10.1% (inactive)	1.8% (inactive)	-17.2% (inactive)	–

Reference: PubChem BioAssay
